High-throughput results from PubChem BioAssay.
HSP90 refold inh: HSP90 refolding inhibition in rabbit reticulocyte lysate | luciferase refolding luminescence, 3 h | inhibition, % at 5.6 µM | 290,000 tested, 0.91% active;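 active means inhibition above the screen-wide mean plus 3 SD, computed separately per campaign, cut at about 16% in these data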;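 further: 0% = DMSO wells and 100% = 60 µM geldanamycin wells; inhibitors lower the luminescence because luciferase stays unfolded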
Mdm2-MdmX inh: human Mdm2/MdmX binding inhibition; O15151+Q00987; SaOS-2 split-luciferase Mdm2/MdmX complementation, luminescence; inhibition, % at 8 µM; 330,000 tested, 3% active; AID 485346;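 active means inhibition of at least 50% at 8 µM in the primary screen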
Target sequence (O15151 whole entry, looked up): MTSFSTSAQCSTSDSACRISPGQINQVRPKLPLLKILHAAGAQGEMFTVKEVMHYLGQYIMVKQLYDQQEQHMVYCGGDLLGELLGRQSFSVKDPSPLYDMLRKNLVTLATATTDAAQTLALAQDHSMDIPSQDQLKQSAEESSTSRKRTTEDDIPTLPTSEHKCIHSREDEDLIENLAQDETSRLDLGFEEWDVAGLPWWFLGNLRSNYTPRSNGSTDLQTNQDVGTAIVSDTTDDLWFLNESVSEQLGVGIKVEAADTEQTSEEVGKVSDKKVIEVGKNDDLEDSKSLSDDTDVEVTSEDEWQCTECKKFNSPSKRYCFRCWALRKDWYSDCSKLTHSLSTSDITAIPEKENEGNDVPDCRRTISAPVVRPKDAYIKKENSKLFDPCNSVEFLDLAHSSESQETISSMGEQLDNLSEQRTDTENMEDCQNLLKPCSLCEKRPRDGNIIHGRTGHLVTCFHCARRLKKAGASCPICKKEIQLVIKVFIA
Target sequence (Q00987 whole entry, looked up): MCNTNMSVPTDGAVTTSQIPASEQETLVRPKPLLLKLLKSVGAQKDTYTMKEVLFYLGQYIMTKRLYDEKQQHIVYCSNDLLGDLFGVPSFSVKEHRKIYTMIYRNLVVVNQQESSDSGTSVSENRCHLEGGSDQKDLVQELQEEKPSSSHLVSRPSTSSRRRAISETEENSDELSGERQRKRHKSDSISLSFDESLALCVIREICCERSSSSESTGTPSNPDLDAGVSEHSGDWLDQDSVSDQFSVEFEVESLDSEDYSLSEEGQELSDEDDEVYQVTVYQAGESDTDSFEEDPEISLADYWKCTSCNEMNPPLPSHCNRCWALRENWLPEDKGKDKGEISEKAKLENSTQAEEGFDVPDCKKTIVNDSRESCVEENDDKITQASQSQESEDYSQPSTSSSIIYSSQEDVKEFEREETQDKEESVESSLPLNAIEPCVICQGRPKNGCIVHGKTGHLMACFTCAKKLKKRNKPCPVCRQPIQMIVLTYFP
KKLEB tox: counter-screen for CF NF-kB inhibitors: cytotoxicity | 360,000 tested, 0.36% active | activity change (cytotoxicity), % at 5 µM | KKLEB CF airway cells viability, ATPlite luminescence, overnight; stronger effect = lower value; cells stimulated with P. aeruginosa culture filtrate;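 active means corrected activity change at or below -50% at 5 µM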
LGR2 inh: Drosophila LGR2 receptor signaling inhibition | HEK293 LGR2, CRE-luciferase, bursicon-stimulated, 4 h | inhibition, % at 9.99 µM | 380,000 tested, 0.35% active | AID 720647;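 active means drop in luminescence signal, shown as inhibition above about 50% in the replicate tests, limit read from the data, passing the limit was not always enough; inconclusive means probably only some replicates passing the limit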;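 further: agonist challenge used bursicon conditioned medium at about half maximal strength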
Peg3 promoter: inhibitors of Peg3 promoter; HeLa PEG-Prom luciferase reporter, luminescence, overnight; inhibition, % at 20 µM; 360,000 tested, 1.7% active; AID 588405;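 active means inhibition of at least 50% at 20 µM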
CF NFkB block: inhibitors of cystic fibrosis induced NF-kB | KKLEB NF-kB-GFP reporter, PAF-induced, GFP fluorescence overnight | inhibition, % at 5 µM | 360,000 tested, 0.86% active | AID 588850;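 active means at least 50% inhibition at 5 µM, scaled per plate between neutral and stimulator controls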;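 further: PAF is a Pseudomonas aeruginosa culture filtrate used as stimulus; plate controls were PAF-stimulated DMSO wells for no effect and unstimulated DMSO wells for full effect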
Mdm2-MdmX conf: human Mdm2/MdmX binding inhibition, confirmed | shares compounds with Mdm2-MdmX inh | luminescent assay | inhibition, % at 8 µM | 10,000 tested, 55% active; in the data active means inhibition above about 40%
Full FLuc ctr: counter-screen for Mdm2/MdmX inhibitors: full-length luciferase; inhibition, % at 8 µM; 6,200 tested, 77% active; shares compounds with Mdm2-MdmX inh; AID 504607; SaOS-2 full-length luciferase counterscreen, luminescence;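 active means mean inhibition at 8 µM reaching about 37%, which flags the compound as non-specific, limit read from the data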;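 further: p53-null SaOS-2 cells with luciferase driven by a doxycycline-inducible promoter; compound on cells about two nights before reading with doxycycline added after day one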
Starred values were filed as active, the others as inactive; ? = inconclusive; · = no result given. The list is not random: actives were taken first. Their share in the collection is about 3.6%.

SMILES	HSP90 refold inh	Mdm2-MdmX inh	KKLEB tox	LGR2 inh	Peg3 promoter	CF NFkB block	Mdm2-MdmX conf	Full FLuc ctr
C[C@H](CO)N1C[C@H](C)[C@@H](CN(C)Cc2ccc(F)cc2)Oc2ncc(C#CCN(C)C)cc2C1=O	·	·	·	-14	·	·	·	·
CCOc1ccc(Nc2oc(-c3cccc(Cl)c3)nc2C#N)cc1	1	51*	-4	-11	-42	-3	1	·
Cc1ccc(S(=O)(=O)N2CCCC2)cc1[N+](=O)[O-]	3	-18	-2	-6	6	13	·	·
C[C@H]1CN([C@@H](C)CO)C(=O)c2cccc(NS(=O)(=O)c3ccc(F)cc3)c2O[C@@H]1CN(C)S(=O)(=O)c1cn(C)cn1	·	·	·	-2	·	·	·	·
CCn1c(SCC(=O)Nc2cc(C)on2)nc2sc3c(c2c1=O)CCCC3	2	76*	-29	·	21	3	54*	16
Cc1cc(C)c2nc(/N=C(\N)NC(=O)c3ccccc3)nc(C)c2c1	14	37	-5	-9	16	9	·	·
O=C(Nc1ccc(F)cc1)N[C@@H]1CC[C@H](CCNS(=O)(=O)c2cccc(Cl)c2)O[C@H]1CO	·	·	·	13	·	·	·	·
COc1ccc(C2CC(c3ccccc3)=NN2C(=O)COC(=O)c2cc(S(=O)(=O)N3CCOCC3)ccc2F)cc1 (stereo not drawn)	3	-18	2	4	15	2	·	·
C[C@]12CCC3C(CC[C@H]4CCCC[C@]34C)C1CC[C@@]2(O)CNCCO (stereo partly drawn)	-2	98*	3	-6	91*	12	79*	42*
C[C@H](O)[C@H](O)[C@H]1CNc2nc(N)[nH]c(=O)c2N1	·	9	9	-6	-13	18	·	·
COc1cc(-c2nnc(NC(=O)CCS(=O)(=O)c3ccccc3)o2)cc(OC)c1OC	·	79*	3	-3	-56	3	65*	63*
Cc1ccc(CNC(=O)CSc2nc3ccccc3[nH]2)cc1	2	3	1	3	-12	-1	·	·
COc1cccc(NC(=O)N(C)C[C@@H]2OCc3ccccc3-c3c(n(C)c4ccccc34)C(=O)N([C@H](C)CO)C[C@H]2C)c1	·	·	·	-18	·	·	·	·
O=S(=O)(CCSc1nc2ccccc2o1)c1nc2ccccc2s1	2	83*	-24	?	43	57*	72*	36
COc1cccc(-c2sc3ccccc3c2-c2ccc(OCCN3CCCCC3)cc2)c1	·	95*	-46	·	84*	29	28	·
O=C1NC(=S)N/C1=C/c1cc2c(cc1[N+](=O)[O-])OCO2	4	55*	-7	3	19	32	29	·
COc1cccc(C2C3=C(N=c4s/c(=C\c5ccccc5O)c(=O)n42)c2ccccc2CC3)c1OC (stereo not drawn)	2	95*	·	·	·	·	50*	53*
COC(=O)c1ccc(NC(=O)CNC(=O)c2sc3ccccc3c2Cl)cc1	·	94*	-8	-8	18	-10	49*	93*
COc1ccc2c3c([nH]c2c1)[C@H](CO)N(C(=O)c1ccncc1)CC31CCN(C(=O)CC2CC2)CC1	·	·	·	-11	·	·	·	·
N#CC(C#N)=C(Nc1ccc(F)cc1)SCc1cccc(F)c1	3	90*	-35	53*	23	42	92*	23
COc1ccc(S(=O)(=O)N2CCCCN3[C@@H](CO)[C@H](c4ccc(C#CC5CC5)cc4)[C@@H]3C2)cc1	·	·	·	10	·	·	·	·
CCCCN=C1SC(C(=O)Nc2sc3c(c2C(=O)OC)CCC3)C(N)=C1C(=O)N1CCOCC1 (stereo not drawn)	·	66*	2	-12	-1	10	-14	·
O=[N+]([O-])c1cc(C(F)(F)F)ccc1-n1nnc2ccccc21	4	64*	-24	19	-5	12	10	·
C[C@@H]1CN([C@@H](C)CO)C(=O)Cc2cc(NC(=O)Nc3ccc4c(c3)OCO4)ccc2O[C@@H]1CN(C)Cc1ccc(C(=O)O)cc1	·	·	·	-19	·	·	·	·
CCC(=O)N(C)C[C@H]1Oc2cc(C#Cc3ccccc3)ccc2S(=O)(=O)N([C@@H](C)CO)C[C@@H]1C	·	·	·	-4	·	·	·	·
O=C(O)C1=C[C@H](c2csc3ccccc23)C[C@H](OCc2ccc(CO)cc2)O1	1	14	3	-4	3	8	·	·
